Test results published in PubChem BioAssay.
Records with an inconclusive call do not appear. Active and inactive are the calls of the source.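 Rule for the calls, unless noted: active = normalized viability below 100% at a tested concentration; inactive = the rest.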

Tests used:
[1] = viability loss in pontine glioma line – cell-based, SU-DIPG-XVII, MIPE5.0, CellTiter-Glo, qHTS, dose response (AID 1347060; cut-off not given, nearly all actives have AC50 up to about 26 µM;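 note: cells exposed to compound for 48 hours before viability readout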); settings: CellTiter-Glo ATP luminescence
[2] = viability loss in pontine glioma line – cell-based, JHH-DIPG-1, MIPE4.0, CellTiter-Glo, qHTS, dose response (AID 1347062; cut-off not given, nearly all actives have AC50 up to about 27 µM;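 for AC50: cells exposed to compound for two days before readout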); settings: JHH-DIPG-1 viability, CellTiter-Glo ATP luminescence
[3] = viability loss in pontine glioma line – cell-based, SU-DIPG-IV, MIPE4.0, CellTiter-Glo, qHTS, dose response (AID 1347063; cut-off not given, nearly all actives have AC50 up to about 30 µM;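 note: compound exposure lasted 48 hours before the viability readout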); settings: CellTiter-Glo ATP luminescence
[4] = viability loss in pontine glioma line – cell-based, SU-DIPG-XXV, MIPE5.0, CellTiter-Glo, qHTS, dose response (AID 1347065; cut-off not given, nearly all actives have AC50 up to about 26 µM;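 note: cells exposed to compound for 48 hours before ATP readout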); settings: CellTiter-Glo ATP luminescence
[5] = growth inhibition of DIPG cells – cell-based, MIPE4.0 library, CellTiter-Glo luminescence, qHTS (AID 1347066; cut-off not given, nearly all actives have AC50 up to about 30 µM;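 note: cells exposed to compound for 48 hours before readout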); settings: SU-DIPG-VI viability, CellTiter-Glo ATP luminescence
[6] = JHH-DIPG-1 glioma cell viability, MIPE5.0 library, CellTiter-Glo luminescence, qHTS (AID 1347067; cut-off not given, nearly all actives have AC50 up to about 26 µM;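 note: cells exposed to compound for 48 hours before readout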); settings: JHH-DIPG-1 glioma viability, CellTiter-Glo ATP luminescence
[7] = growth inhibition of DIPG cells – cell-based, MIPE5.0 library, qHTS (AID 1347068; cut-off not given, nearly all actives have IC50 up to about 30 µM;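 note: cells exposed to compound for 48 hours before viability readout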); settings: SU-DIPG-XXV viability
[8] = viability loss with induced miR-34 in A549 – imaging, A549 dox-inducible miR-34, nuclei and caspase counts, primary screen (AID 1347080;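 active = compounds whose cell count with miR-34 switched on is under 0.7 times the count with it off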); settings: A549 miR-34 inducible, Hoechst nuclei count, 48 h
[9] = MELAS cybrid and Rieske KO viability enhancers – cell-based, MELAS cybrids, Rieske KO mouse fibroblasts, CellTiter-Glo, primary screen (AID 1508586;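 active = mean z-score across replicates of 1.96 or higher in either the MELAS or the Rieske mutant cell line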;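 note: z relative to plate mean and SD of compound and empty wells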); settings: low glucose
[10] = compounds altering HSF1 focus formation in cells – imaging, Selleck Cancer Library (AID 1347162; in the data active = plate-normalised HSF1 focus index below about 0.46); settings: human cells, HSF1 nuclear foci imaging, at 10 µM; SSMD: measured here: HSF1 foci SSMD mean; cell count: measured here: cell number; plate-normalised HSF1 focus index: stronger effect = lower value
[11] = drug combination growth inhibition, ovarian cancer – cell-based, oncology-focused library, rucaparib conditional, profiling panel (AID 1508598); settings: patient-derived ovarian cancer cells, CellTiter-Glo viability, 144 h, stronger effect = lower value
[12] = stronger effect = lower value, cell number ratio, induced over uninduced
[13] = measured here: relative caspase fold change +Dox/-Dox
[14] = measured here: total cells with miR-34 induction, stronger effect = lower value
[15] = measured here: total cells without miR-34 induction
[16] = MELAS cybrid survival, CellTiter-Glo 48 h, stronger effect = higher value
[17] = Rieske KO mouse fibroblast survival, CellTiter-Glo 72 h

Structure (SMILES): CC(C)(C)c1cc(C(C)(C)C)c(NC(=O)c2c[nH]c3ccccc3c2=O)cc1O
- AC50 [1]: 11.8 µM (active)
- outcome [2]: inactive
- outcome [3]: inactive
- AC50 [4]: 10.5 µM (active)
- outcome [5]: inactive
- AC50 [6]: 14.8 µM (active)
- IC50 [7]: 16.6 µM (active)
- fold change [8, 12]: 0.893 (inactive)
- fold change [8, 13]: 1.04
- cell count [8, 14]: 5220
- cell count [8, 15]: 5840
- z-score [9, 16]: -0.385 (inactive)
- z-score [9, 17]: 0.598

Structure (SMILES): CC(C)C[C@H](NC(=O)CNC(=O)c1cc(Cl)ccc1Cl)B(O)O
- AC50 [1]: 0.166 µM (active)
- AC50 [2]: 0.166 µM (active)
- AC50 [3]: 0.118 µM (active)
- AC50 [4]: 0.0833 µM (active)
- AC50 [6]: 0.263 µM (active)
- IC50 [7]: 0.105 µM (active)
- SSMD [10]: -0.17
- cell count [10]: 6790
- plate-normalised HSF1 focus index [10]: 0.988 (inactive)
- viability ([11]; at 0.000305 µM, OCI-C5x cells, with rucaparib 10 µM, 100% = cells with rucaparib alone): 111% (inactive)
- viability ([11]; at 0.000305 µM, OCI-C5x cells, without rucaparib): 132% (inactive)
- viability ([11]; at 0.000305 µM, OCI-P5x cells, with rucaparib 20 µM, 100% = cells with rucaparib alone): 106% (inactive)
- viability ([11]; at 0.000305 µM, OCI-P5x cells, without rucaparib): 121% (inactive)
- viability ([11]; at 0.00122 µM, OCI-C5x cells, with rucaparib 10 µM, 100% = cells with rucaparib alone): 112% (inactive)
- viability ([11]; at 0.00122 µM, OCI-C5x cells, without rucaparib): 130% (inactive)
- viability ([11]; at 0.00122 µM, OCI-P5x cells, with rucaparib 20 µM, 100% = cells with rucaparib alone): 106% (inactive)
- viability ([11]; at 0.00122 µM, OCI-P5x cells, without rucaparib): 111% (inactive)
- viability ([11]; at 0.00488 µM, OCI-C5x cells, with rucaparib 10 µM, 100% = cells with rucaparib alone): 126% (inactive)
- viability ([11]; at 0.00488 µM, OCI-C5x cells, without rucaparib): 129% (inactive)
- viability ([11]; at 0.00488 µM, OCI-P5x cells, with rucaparib 20 µM, 100% = cells with rucaparib alone): 104% (inactive)
- viability ([11]; at 0.00488 µM, OCI-P5x cells, without rucaparib): 116% (inactive)
- viability ([11]; at 0.0195 µM, OCI-C5x cells, with rucaparib 10 µM, 100% = cells with rucaparib alone): 122% (inactive)
- viability ([11]; at 0.0195 µM, OCI-C5x cells, without rucaparib): 128% (inactive)
- viability ([11]; at 0.0195 µM, OCI-P5x cells, with rucaparib 20 µM, 100% = cells with rucaparib alone): 96.7% (active)
- viability ([11]; at 0.0195 µM, OCI-P5x cells, without rucaparib): 116% (inactive)
- viability ([11]; at 0.0781 µM, OCI-C5x cells, with rucaparib 10 µM, 100% = cells with rucaparib alone): 88.7% (active)
- viability ([11]; at 0.0781 µM, OCI-C5x cells, without rucaparib): 103% (inactive)
- viability ([11]; at 0.0781 µM, OCI-P5x cells, with rucaparib 20 µM, 100% = cells with rucaparib alone): 101% (inactive)
- viability ([11]; at 0.0781 µM, OCI-P5x cells, without rucaparib): 80.5% (active)
- viability ([11]; at 0.313 µM, OCI-C5x cells, with rucaparib 10 µM, 100% = cells with rucaparib alone): 30.3% (active)
- viability ([11]; at 0.313 µM, OCI-C5x cells, without rucaparib): 22.4% (active)
- viability ([11]; at 0.313 µM, OCI-P5x cells, with rucaparib 20 µM, 100% = cells with rucaparib alone): 22% (active)
- viability ([11]; at 0.313 µM, OCI-P5x cells, without rucaparib): 4.33% (active)
- viability ([11]; at 1.25 µM, OCI-C5x cells, with rucaparib 10 µM, 100% = cells with rucaparib alone): 7.48% (active)
- viability ([11]; at 1.25 µM, OCI-C5x cells, without rucaparib): 6.01% (active)
- viability ([11]; at 1.25 µM, OCI-P5x cells, with rucaparib 20 µM, 100% = cells with rucaparib alone): 2.76% (active)
- viability ([11]; at 1.25 µM, OCI-P5x cells, without rucaparib): 1.33% (active)
- viability ([11]; at 5 µM, OCI-C5x cells, with rucaparib 10 µM, 100% = cells with rucaparib alone): 1.81% (active)
- viability ([11]; at 5 µM, OCI-C5x cells, without rucaparib): 1.62% (active)
- viability ([11]; at 5 µM, OCI-P5x cells, with rucaparib 20 µM, 100% = cells with rucaparib alone): 1.18% (active)
- viability ([11]; at 5 µM, OCI-P5x cells, without rucaparib): 0.837% (active)

Structure (SMILES): CC(C)c1cnn2c(NCc3ccccc3)cc(NCCCCCCN)nc12
- AC50 [1]: 18.6 µM (active)
- AC50 [2]: 20.9 µM (active)
- AC50 [3]: 18.7 µM (active)
- AC50 [4]: 18.6 µM (active)
- AC50 [5]: 23.5 µM (active)
- AC50 [6]: 26.3 µM (active)
- IC50 [7]: 23.5 µM (active)
- fold change [8, 12]: 0.98 (inactive)
- fold change [8, 13]: 0.679
- cell count [8, 14]: 7920
- cell count [8, 15]: 8080
- z-score [9, 16]: -0.424 (inactive)
- z-score [9, 17]: -0.75
